Measured values from the supplement of paper PMC6555819.

How the values were obtained:
Assay in all cases: PBM binding z-score (relative to random genomic background probes); higher = stronger binding; sequences stand for … in GC…GCGATTGACAGCGTAGAATGAAGG
[1] = test system: FXR:RXRa (NR concentration 270 nM, RXRa partner concentration 90 nM)
How it was run: (§1)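 Binding z-scores were set against random background probes. The data came from custom Agilent 4×180K protein-binding microarrays carrying double-stranded probes with 34-nt variable regions, incubated 1 h with ligand-free nuclear receptor dimers. Partner-specific antibodies detected binding, and scanned fluorescence was regression-normalized.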

[2] = test system: LXRa:RXRa (NR concentration 270 nM, RXRa partner concentration 90 nM)
How it was run: as §1

[3] = test system: LXRa homodimer (NR concentration 270 nM)
How it was run: as §1

[4] = test system: LXRb:RXRa (NR concentration 270 nM, RXRa partner concentration 90 nM)
How it was run: as §1

[5] = test system: LXRb homodimer (NR concentration 270 nM)
How it was run: as §1

[6] = test system: PPARa:RXRa (NR concentration 270 nM, RXRa partner concentration 90 nM)
How it was run: as §1

[7] = test system: PPARg:RXRa (NR concentration 180 nM, RXRa partner concentration 90 nM)
How it was run: as §1

[8] = test system: PPARg:RXRa 270nM:90nM, anti-RXR (NR concentration 270 nM, RXRa partner concentration 90 nM)
How it was run: as §1

[9] = test system: PPARg:RXRa 30nM:10nM, anti-RXR (NR concentration 30 nM, RXRa partner concentration 10 nM)
How it was run: as §1

[10] = test system: PPARg:RXRa 90nM:30nM, anti-RXR (NR concentration 90 nM, RXRa partner concentration 30 nM)
How it was run: as §1

Sequence	PBM binding z-score [1]	PBM binding z-score [2]	PBM binding z-score [3]	PBM binding z-score [4]	PBM binding z-score [5]	PBM binding z-score [6]	PBM binding z-score [7]	PBM binding z-score [8]	PBM binding z-score [9]	PBM binding z-score [10]
ATCTCTAGGTAAAGAGAGTTCAGTGAATGCAAAT	0.502	4.09	1.76	1.41	0.27	1.34	0.263	0.567	0.0587	0.356
CCTGCTAAGTCAATGGTCAGCTAAAGCAGCTCGC	-0.665	-0.355	-0.545	-0.517	-0.617	-0.254	-0.271	0.314	-0.862	0.0482
ACCTCTAGGTAACCAAGTTCAGTGAATGCCGAAC	0.335	0.537	0.553	0.37	-0.0596	0.625	0.296	0.581	-0.247	0.404
CCTAGCAGGCTAGGGTCACTCAAGCATTTCGCTT	2.86	2.4	-0.638	2.55	-0.881	3.67	0.643	1.87	-0.254	0.841
TCACACAGGTGAAGGTAACTCAGGTACGCAGTCG	0.851	2.02	-0.228	1	-0.466	1.32	1.14	1.81	2.94	2.66
ACTACCAGGCCAAGTTTGGGTCACTCAAACAAAG	0.642	0.276	0.197	1.05	0.0374	1.58	0.43	0.598	-0.29	0.255
TCACGGAGGACACGAAGGTCAGAGCTTTCCAGAG	1.21	1.07	0.259	0.963	-1.12	1.99	0.712	1.52	2.16	1.87
TCTAGTTGGTCAATGGTCACACACTCGAAATGCG	0.812	0.861	0.28	0.966	0.461	1.74	2.89	4.7	4.08	4.79
CTACCAAGGTGAACAAGCTCGTTGATTACTATTC	0.329	0.121	-0.188	0.479	-0.421	0.984	0.332	0.345	-0.0799	0.167
ATCTCTAGGTAAAGTTCAGTGACAGATCGATAGA	1.17	2.06	1.97	1.27	1.26	2.36	3.41	4.29	2.51	4.24
TCTTGTAGATCAGGAGGTTAAGAAAGCTGGCCAA	0.046	0.738	0.262	0.752	-0.475	1.46	-0.25	1.8	2.55	2.11
